Screening data as filed in PubChem.
DAX1 inh-1 – inhibitors of DAX1 repression of SF-1 activated StAR promoter | hit rate 1.1% among 370,000 | HEK293T StAR-luciferase reporter, SF-1/DAX-1 repression relief | inhibition, % at 6.8 µM | AID 652010;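 active = inhibition above the mean over all tested compounds plus 3 SD, cut at about 3.6% in these data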;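 also: higher inhibition means more luminescence from relief of DAX-1 repression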
SMARCA2 act – activators of SMARCA2 function; MG213 cells, MMTV-luciferase reporter, dexamethasone, overnight; activation, % at 9.1 µM; hit rate 1% among 370,000; AID 652017; in the data active = activation above about 7.8%
ssDAF-12 act – activates DAF-12 receptor from parasite S. stercoralis. HEK293 ssDAF-12/GRIP1 lit1-tk-luc reporter, luminescence; % of 3 µM dafachronic acid response. activation, % at 6.8 µM. hit rate 1% among 370,000. AID 652126;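 active = activation above the mean over all tested compounds plus 3 SD, cut at about 0.9% in these data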
hgDAF12 agonist – agonists of H. glycines DAF-12 nuclear receptor. hit rate 1.8% among 370,000. HEK293 GAL4-hgDAF12 UAS-luciferase reporter, agonist luminescence; normalized to butyrate control. AID 687014. activation, % at 6.8 µM;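 active = activation above a cutoff set at the mean of all screened compounds plus 3 SD, cut at about 10% in these data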
DAX1 inh-2 – NR0B1 (DAX1) inhibition | inhibition, % at 6.75 µM | AID 504766 | P51843 | hit rate 0.99% among 340,000 | HEK293 Gal4-DAX1 luciferase reporter, luminescence;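 active = inhibition above the mean over all tested compounds plus 3 SD, cut at about 4.2% in these data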;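 also: inhibition shows as a rise in luminescence from relieved DAX1 repression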
Target sequence (P51843 207-470 limits assumed): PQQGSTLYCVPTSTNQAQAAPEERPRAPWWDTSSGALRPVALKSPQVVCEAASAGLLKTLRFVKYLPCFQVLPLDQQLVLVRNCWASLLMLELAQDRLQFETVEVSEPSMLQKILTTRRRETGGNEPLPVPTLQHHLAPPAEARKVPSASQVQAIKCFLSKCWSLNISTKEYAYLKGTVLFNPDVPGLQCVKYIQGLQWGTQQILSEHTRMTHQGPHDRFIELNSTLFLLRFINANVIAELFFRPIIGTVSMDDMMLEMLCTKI
hcDAF12 agonist – activates DAF-12 receptor from parasite H. contortus; hit rate 1.4% among 370,000; activation, % at 6.8 µM; HEK293 hcDAF-12 lit1-tk-luc reporter, luminescence; 0% DMSO, 100% Δ7-dafachronic acid;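 active = activation above the mean of all tested compounds plus 3 SD, cut at about 5.5% in these data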
SMARCA2 act conf – confirmation of SMARCA2 (BRM) function activators. shares compounds with SMARCA2 act. MG213 cells, MMTV-luciferase with dexamethasone, luminescence, overnight; MG213 cells expressing E1A, Rb sequestered; DMSO wells 0%, reference activator 100%. activation, % at 9.1 µM. hit rate 30% among 3,500. AID 652260;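 active = activation above its plate's cutoff, the mean activation of tested wells plus 3 SD, cut at about 7.9% in these data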
VP16 Luc act – activates GAL4-VP16 luciferase, flagging SMARCA2 activator hits. hit rate 41% among 3,500. HEK293 GAL4-VP16 pG5luc reporter, luciferase luminescence; scaled: DMSO wells 0%, SAHA wells 100%. activation, % at 9.1 µM. shares compounds with SMARCA2 act;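 active = activation above the solvent-only control well mean plus 3 SD, averaged across control plates, cut at about 5.2% in these data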
Hits are given with their value; . = inactive; / = no result shown. Rows were chosen to be rich in hits. Some 4.8% of all compounds tested hit in one or more screens of this group.

SMILES	DAX1 inh-1	SMARCA2 act	ssDAF-12 act	hgDAF12 agonist	DAX1 inh-2	hcDAF12 agonist	SMARCA2 act conf	VP16 Luc act
COc1ccc2cc3cc(C(=O)NC(C)C)oc3nc2c1	.	9.1	.	.	.	.	.	.
COC(=O)Cc1nnn2c1[C@H](C)[C@H](c1cccc(OC)c1OC)OCC2	.	.	.	.	/	.	/	/
C=C(C)CSc1nnc(-c2cc(-c3ccc(OC)cc3)n[nH]2)n1N	.	.	.	.	/	.	/	/
C=CCN1[C@@H](C)COc2cc(N3CCSCC3)ccc2S1(=O)=O	.	.	.	.	/	.	/	/
CCCCN1C(=O)N2Cc3ccc(C)cc3C2CS1(=O)=O (configuration not stated)	.	.	.	.	/	.	/	/
O=C(CCC(=O)c1cccs1)NC(c1ccccc1)c1ccccc1	.	9.0	.	.	.	.	.	.
CC(C)(C)N1Cc2nnn(CC3CCCCC3)c2-c2cc(F)ccc2S1(=O)=O	.	.	.	.	/	.	/	/
Cc1ccc(NC(=S)NC(=O)C2CC2)c(C)c1	4.0	8.8	.	.	.	.	.	.
N/C(=N\OC(=O)c1ccc(F)cc1)c1ccccc1	.	.	.	.	.	.	/	/
CCOC(=O)CNC(=O)CSc1nnc(-c2cccs2)o1	.	.	.	.	/	.	/	/
C/C(CC(=O)Nc1ccc(F)cc1)=N\NC(=O)c1ccccn1	.	9.2	.	11	.	.	.	.
CCOc1ccc(NC(=O)CSc2nccn2C)cc1	.	8.8	.	.	.	.	.	.
CCOC(=O)Cn1cncc1-c1ccc([N+](=O)[O-])cc1	.	13	.	.	.	.	.	.
CC(C)c1ccc(OCCCN2CCC(C(O)(c3ccccc3)c3ccccc3)CC2)cc1	.	.	.	.	/	.	/	/
CC(=O)Nc1ccc2c(=O)n(-c3ccccc3)sc2c1	.	9.8	.	.	.	.	.	.
O=[N+]([O-])c1ccc(N2CCN(c3ccccc3O)CC2)c(Cl)c1	.	.	.	.	.	.	/	/
Clc1ccc(C=Cc2ccccn2)cc1	.	19.2	.	13.0	.	.	.	8.0
COc1cccc(C(=O)O/N=C(\N)CS(=O)(=O)c2ccccc2)c1	.	12	.	.	.	.	.	.
c1ccc(-c2ccccc2-c2nc(-c3ccncc3)no2)cc1	.	.	.	.	.	.	/	/
CC(=O)c1sc(Nc2ccccc2)nc1C	.	.	.	.	/	.	/	/
O=C(NN=C1C2CC3CC(C2)CC1C3)c1ccncc1	.	.	.	.	.	.	/	/
COC(=O)C1=C(C)N(Cc2ccccc2C(F)(F)F)C(=NCC2CC2)NC1c1cccc(F)c1 (configuration not stated)	.	.	.	.	/	.	/	/
COc1ccc(/C(N)=N/OC(=O)c2ccc3c(c2)OCO3)cc1OC	.	12	.	.	.	.	9.7	17
CC1(C(=O)Nc2cnc3ccccc3c2)CCN1Cc1ccc2ccccc2c1 (configuration not stated)	.	12	.	.	/	.	.	.
Cc1nc(N2CCN(C(=O)C3CCCCC3)CC2)c2c3c(sc2n1)CCCC3	/	/	.	.	/	.	/	/
COc1ccc(Cn2cc(COC(=O)NCC(C)C)nn2)cc1	.	.	.	.	/	.	/	/
COCCn1c(SCc2nc3ccccc3s2)nc2ccccc21	.	15	.	.	.	.	.	8.1
